Assay outcomes (PubChem BioAssay)
Anthrax LF prot: anthrax lethal factor protease inhibition; AID 588501; multiplex microsphere protease cleavage assay, LF; inhibition, % at 10 µM; 360,000 compounds, 0.12% hits; further: plate controls were buffer without enzyme for full effect and enzyme alone for no effect
Autofluor counter: flagged as autofluorescent in microsphere protease counterscreen | compound autofluorescence counterscreen, microsphere flow cytometry; active compounds read high | fluorescence intensity (test concentration not listed) | 360,000 compounds, 3.1% hits | AID 624483; in the data active means fluorescence intensity above about 16000; inconclusive means no clear call, values can overlap the other calls
BoNT-A LC inh2: BoNT A light chain protease inhibition. multiplex microsphere protease substrate cleavage, flow cytometry. inhibition, % at 10 µM. 360,000 compounds, 0.17% hits; further: plate controls were buffer without enzyme for full effect and enzyme alone for no effect
PriA SSB inh: K. pneumoniae PriA-SSBct interaction inhibition; AID 1272365; inhibition, % at 33 µM; AlphaScreen SSBct-PriA binding, biotinylated peptide; 430,000 compounds, 0.6% hits; in the data active means inhibition mostly above about 37%, no sharp cut-off; inactive means mostly below about 20%;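 further: plate controls were negative control peptide for no effect and reference peptide for full effect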
BoNT F protease: inhibitors of Botulinum neurotoxin F light chain protease; AID 588497; Multiplex microsphere protease cleavage assay, flow cytometry; 360,000 compounds, 0.22% hits; inhibition, % at 10 µM; in the data active means inhibition above about 35%, passing the limit was not always enough; inconclusive means no clear call, values can overlap the other calls; further: plate controls were buffer without enzyme for full effect and enzyme alone for no effect
Numbers without * were called inactive; i = inactive; ? = inconclusive; · = no result shown; ! = not active in a repeat. Only some compounds are listed: those with a hit (about 3.1% of all), similar ones and a draw of the others. Unless noted, no stated cut-off is given here; in the data, active means inhibition above about 30%; inconclusive means no clear call, values can overlap the other calls; inactive means below that.

SMILES	Anthrax LF prot	Autofluor counter	BoNT-A LC inh2	PriA SSB inh	BoNT F protease
COc1nc(-c2cccs2)cc(-c2ccc(C)cc2)c1C#N	-3.1	21880*	5.1	-35.1	5.2
CCOc1ccccc1NC(=O)c1ccc2c(c1)C(=O)N(C(C)(C)C)C2=O	-8.8	3317	-1.1	-6.8	?
COc1cc2[nH]c(=S)n(NC(=O)CC(C)C)c(=O)c2cc1OC	-3.6	24467*	?	-16.4	-3.1
CCCCCc1nnc(NC(=O)OCCC)s1	-0.9	4094	0.2	-15.2	3.4
O=C(c1c[nH]c2ccccc12)N1CCN(c2nc(-c3ccsc3)cs2)CC1	·	·	·	9.0	·
CN(C)C(=O)Cn1cc(-c2ccc(F)cc2)cn1	·	·	·	38.0*	·
CCC(C(=O)N1CCN(S(C)(=O)=O)CC1)c1ccccc1 (configuration not stated)	1.2	20841*	-2.4	2.9	-3.5
COc1ccc(-c2nnc3n2N=C(C)CS3)cc1	-1.3	23552*	?	-12.1	-1.1
Cc1nc2sc(C(=O)O)c(N)c2c2c1COC(C)(C)C2	-0.1	3947	2.6	-0.7	-17.7
CCOc1c(Cl)cc(CNC(C)(C)CC(C)(C)C)cc1OC	-3.9	21728*	3.7	-5.9	4.2
O=C(CNc1ccccc1)Nc1ncc(Cc2ccccc2Cl)s1	·	·	·	-6.0	·
CC1CCCCC1NC(=O)COC(=O)c1ccc(S(=O)(=O)NCc2ccco2)cc1 (configuration not stated)	-7.2	21167*	4.1	-2.0	6.3
CC(=O)NCCOC(=O)Nc1ccncc1	-16.2	20618*	6.0	3.9	9.1
Cc1ccccc1-c1noc(C2CCCCC2)n1	-2.5	22659*	?	-32.8	-4.2
CCCN(CCC)CCCNS(=O)(=O)c1ccc2c(c1)oc(=O)n2C	-8.0	23740*	?	1.5	-10.8
O=C1CC(C(F)(F)F)=NN1c1ccccc1	·	·	·	35.0*	·
O=C(O)c1ccc(N2CCc3ccccc32)c([N+](=O)[O-])c1	-4.7	2996	-0.2	-4.8	-7.3
CNC(=O)C1CC(=O)N(Cc2ccccc2)C(=Nc2ccc(OC)cc2)S1 (configuration not stated)	-0.6	23832*	?	-3.4	-4.0
O=C(c1ccccc1)[C@@H]1[C@@H](C(=O)c2ccc(F)cc2)[C@@]2(C(=O)Nc3ccccc32)[C@H]2c3ccccc3C=CN12	29.3	7809	39.2*	10.3	17.3
CCc1ccc(N2CC(C(=O)Nc3ccc(C)c(S(=O)(=O)N4CCOCC4)c3)CC2=O)cc1 (configuration not stated)	-11.1	22656*	-1.2	-11.2	-5.5
O=C(NCC1CCN(C(=O)Nc2ccc(F)cc2)CC1)C1c2ccccc2Oc2ccccc21	·	·	·	-20.0	·
O=C(/C=C/c1ccc(-c2ccc(Cl)cc2)o1)N1CCCCC1	·	·	·	-8.0	·
O=C(NCc1ccc(C(=O)c2ccco2)s1)c1cc(-c2ccccc2)on1	·	·	·	0.0	·
CCOc1ccc(/C=N/n2cnnc2)cc1	3.0	17072*	?	·	-3.0
Cc1cc(C)nc(N2CCC(C(=O)Nc3nnc(C)s3)CC2)n1	-12.5	18862*	?	-9.0	2.1
SMILES	Anthrax LF prot	Autofluor counter	BoNT-A LC inh2	PriA SSB inh	BoNT F protease
CCCc1nc(S(=O)(=O)Cc2ccc(Cl)cc2Cl)n[nH]1	0.1	17841*	4.8	0.3	8.2
Cc1cccc(C(=S)N2CCOCC2)n1	-3.6	4147	0.8	-10.4	-6.4
COc1ccccc1CNC(=O)C(CCSC)NS(=O)(=O)c1ccc2c(c1)oc(=O)n2C (configuration not stated)	-1.2	3418	-0.2	-18.6	-6.0
CCC(CO)NCc1ccc(Br)cc1 (configuration not stated)	-0.4	2644	-0.2	-0.1	-4.9
c1ccc(-c2nn3c(Cn4nnc5ccccc54)nnc3s2)nc1	-5.8	5692	0.1	21.4	-5.4
O=C(Cc1cccs1)NCc1ccc(-c2ccc(F)cc2)o1	·	·	·	2.0	·
NC(=O)Cn1c(=O)n(CCc2ccccc2)c(=O)c2c3c(sc21)CCCC3	-3.3	16478*	-1.1	-6.0	-5.2
O=C(CSc1ncccn1)N1CCCCC1	·	·	·	-15.0	·
O=C(O)c1ccc(OC(F)(F)F)cc1	·	·	·	-7.0	·
Cc1cc2ncn(N=Cc3ccc(-c4ccccc4)o3)c2cc1C	·	·	·	-0.1	·
CC(C)c1ccc(OCC(=O)N(Cc2cccn2C)C2CC2)cc1	·	·	·	18.0	·
CCCCn1c(O)c(C(CC)=NCCCN(C)C)c(=O)[nH]c1=O	0.3	16159*	1.3	-16.0	2.8
CCOc1ccc(NC(=O)CSc2nnc(CCNC(=O)c3ccc(OC)cc3)n2C)cc1	1.7	16470*	?	-0.9	-0.3
Cc1cc([C@@H](O)CCNC(=O)C(=O)NCc2ccccc2Cl)c(C)o1	·	·	·	-4.0	·
CS(=O)(=O)c1ccc(Nc2nc(CC(=O)Nc3ccc(Cl)cc3)cs2)cc1	·	·	·	15.0	·
COC(=O)c1ccccc1NC(=O)c1noc2c1CCCC2	-2.2	19950*	2.5	-9.2	0.7
OCCN(CCO)c1ccc(C(c2ccc(Cl)cc2)c2ccc(N(CCO)CCO)cc2Cl)c(Cl)c1	-4.5	2457	0.0	10.5	-10.8
Cc1ccc(-c2noc(CSc3nnc(Cc4cccs4)n3-c3ccccc3)n2)cc1	1.3	6099	-1.0	6.9	-0.3
CCCn1nc(NC(=O)c2cccs2)c2cc3ccccc3nc21	-0.4	23719*	-1.4	-87.2	-2.5
O=C(CCc1ccccc1)N1CCC(COc2nc3ccccc3s2)CC1	·	·	·	2.0	·
Cn1nc(CN(Cc2ccco2)C(=O)N2CCN(S(C)(=O)=O)C2=O)c2c1CCC2	·	·	·	84.0*	·
COc1ccc(-n2c(SCC(=O)N3CCCCC3)nc(O)cc2=O)cc1	1.8	21636*	-2.7	-2.3	-2.9
COc1cc2c(cc1OC)C(c1ccc(-c3ccccc3Cl)o1)=NCC2	0.4	20487*	7.2	26.4	6.1
O=C(CSc1n[nH]c(-c2ccccn2)n1)NC1CC2CCC1C2 (configuration not stated)	·	·	·	99.0*	·
Cc1cc(/C=C2\SC(=S)NC2=O)c(C)n1C1CC1	3.4	20502*	1.3	0.3	3.1
SMILES	Anthrax LF prot	Autofluor counter	BoNT-A LC inh2	PriA SSB inh	BoNT F protease
CCn1c(CN2CCN(C(=O)c3ccco3)CC2)nc2c1c(=O)n(C)c(=O)n2C	0.8	21356*	?	-2.7	5.2
CC1CCN(c2c([N+](=O)[O-])nn(-c3ccc4c(c3)OCCO4)[n+]2[O-])CC1	-12.8	9355	-1.0	40.1*	-2.7
CC(=O)NCC1COc2ccccc2O1 (configuration not stated)	-6.7	4827	0.4	-2.3	-5.4
O=C(CCNS(=O)(=O)c1cccc2nsnc12)N1CC(=O)N(CCc2ccccc2)C(=O)C1	-2.7	21566*	?	-8.0	-6.8
C=C(C)CSc1nc2sc3c(c2c(=O)n1-c1ccccc1)CCN(C)C3	15.5	4836	37.4*	-6.0	8.8
COC(=O)COC(=O)c1ccc(-n2nnnc2SC)cc1	-2.3	22577*	0.9	-18.2	5.7
Cc1sc(NC(=O)CCSc2ccc(F)cc2)c(C#N)c1C	·	·	·	-11.0	·
O=[N+]([O-])c1cc(Cl)ccc1Nc1ccccc1	12.2	2940	-2.5	89.2*	?
CN1CCc2c(sc3nc(SCC(N)=O)n(-c4ccccc4)c(=O)c23)C1	-7.8	?	0.9	-3.2	3.0
O=C(Nc1nc(-c2ccccn2)cs1)c1cc(Cl)ccc1Cl	·	·	·	86.0*	·
